Drawing on PubChem BioAssay (NCI), this text covers growth inhibition for 20 compounds.

The nature of experiment [1]: NCI Yeast Anticancer Drug Screen. Data for the rad50 strain (AID 155).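 Further: 0% = growth of vehicle-only cultures of the same strain.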 To be noted: S. cerevisiae rad50 strain growth inhibition; at 50.0 µM; stronger effect = higher value. The method, boiled down:
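Yeast carrying a defined DNA repair defect were exposed to test compounds, and growth was compared with vehicle-treated controls to give percent inhibition.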

Experiment [2] in a line: NCI Yeast Anticancer Drug Screen. Data for the mec2-1 strain (AID 157). To be noted: S. cerevisiae mec2-1 strain, at 50.0 µM, stronger effect = higher value. The method, boiled down:
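Vehicle-treated cultures served as reference for growth inhibition of compound-exposed mec2-1 yeast.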

Experiment [3] can be described thus: NCI Yeast Anticancer Drug Screen. Data for the sgs1 mgt1 strain (AID 161).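 Further: 0% = growth of cultures given vehicle only.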 The conditions noted are these: S. cerevisiae sgs1 mgt1 strain, at 50.0 µM, stronger effect = higher value. The method, boiled down:
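Mutant yeast exposed to compound; growth scored against vehicle-only wells.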

Experiment [4] is described as follows: NCI Yeast Anticancer Drug Screen. Data for the cln2 rad14 strain (AID 165).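 Further: 0% = growth equal to vehicle treated cultures.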 The conditions noted are these: S. cerevisiae cln2 rad14 strain, at 50.0 µM, stronger effect = higher value. A digest of the protocol:
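Each compound was tested on cln2 rad14 yeast. Inhibition of growth was calculated against vehicle-exposed controls.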

Experiment [5] can be described thus: NCI Yeast Anticancer Drug Screen. Data for the bub3 strain (AID 167). The conditions noted are these: S. cerevisiae bub3 mutant strain, at 50.0 µM, stronger effect = higher value. The method, boiled down:
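Compounds were applied to a genetically altered yeast strain carrying a cell-cycle control defect. Growth inhibition was scored against vehicle-treated controls.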

Experiment [6] can be described thus: NCI Yeast Anticancer Drug Screen. Data for the mlh1 rad18 strain (AID 175). To be noted: S. cerevisiae mlh1 rad18 strain growth inhibition; at 50.0 µM; stronger effect = higher value. The method, boiled down: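 Vehicle-treated cultures served as the reference for growth inhibition in a yeast strain carrying DNA damage repair alterations exposed to each compound.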

The panel holds about 79,000 compounds, 15% with a hit somewhere; the sample as a whole holds those more often. Unmarked numbers belong to inactive results. Activity calls are given as the source filed them. No stated cut-off is given here; in the data, active means growth inhibition above about 70%; inactive means the rest.

Take `CS(=O)(=O)OC1C(O)C(O)OC(CO)C1O` (stereo not given): the growth inhibition in experiment [1] is -18.4%; in experiment [2], 12.9%; in experiment [3], 4.5%; in experiment [4], -49.7%; in experiment [5], 5.75%; in experiment [6] it was 7.7%.
For the compound `COc1ccc(C2C3=C(COC3=O)Oc3cc4c(cc32)OCO4)cc1OC` (stereo not given), the growth inhibition in experiment [1] is -21.5%; in experiment [2], -33%; in experiment [3], -17.9%; in experiment [4], -3.95%; in experiment [5] it was 5.45%; in experiment [6] it was -10.8%.
For `COc1ccc(CCNC(=O)c2ccc(CSc3ccc(Cl)cc3)o2)cc1OC`, the growth inhibition in experiment [1] is 34.5%; in experiment [2], 24.1%; in experiment [3] it was 37.6%; in experiment [4], 50.5%; in experiment [5], 42.8%; in experiment [6] it was 25.1%.
Turning to `O=C(O)c1cc(S(=O)(=O)O)ccc1O`, the growth inhibition was 9.7% in experiment [1]; 18% in experiment [2]; -9.9% in experiment [3]; -29.9% in experiment [4]; -16.7% in experiment [5]; -13.2% in experiment [6].
Turning to `CNC(=O)OCC1=CC(=O)C=C(OC)C1=O`, the growth inhibition in experiment [1] is 7.3%; in experiment [2], -14.9%; in experiment [3], 18.4%; in experiment [4], 14.4%; in experiment [5], 2.45%; in experiment [6] it was 9%.
Consider `Cc1nn(C(N)=S)c(C)c1N=Nc1ccc(Cl)cc1`, for which the growth inhibition in experiment [1] was 9.6%; in experiment [2], -0.25%; in experiment [3], 10.8%; in experiment [4], -62.8%; in experiment [5] it was -8.35%; in experiment [6], 19.9%.
As to `Cl/C(=C\c1ccccc1)c1ccccc1`, the growth inhibition was 20.4% in experiment [1]; -6.55% in experiment [2]; -5.7% in experiment [3]; -42.5% in experiment [4]; 7.7% in experiment [5]; -6.55% in experiment [6].
`O=C1C2C3CCC(O3)C2C(=O)N1c1ccccn1` (stereo not given): the growth inhibition in experiment [1] is -26.3%; in experiment [2], -11.6%; in experiment [3], -4.85%; in experiment [4] it was -25.1%; in experiment [5], 2.25%; in experiment [6] it was 0.2%.
Take `NNC(=O)c1ccc(Cl)cc1Nc1ccccc1`: the growth inhibition is 24.9% in experiment [1]; 47% in experiment [2]; 59% in experiment [3]; 16.7% in experiment [4]; -17.2% in experiment [5]; 89% (active) in experiment [6].
For `C=CC(C)n1cnc2c1c(=O)n(C)c(=O)n2C` (stereo not given), the growth inhibition was -5.1% in experiment [1]; -9.35% in experiment [2]; -11.2% in experiment [3]; -35% in experiment [4]; -5.4% in experiment [5]; 2.8% in experiment [6].
As for `CS(=O)(=O)ON1C(=O)c2ccccc2C1=O`, the growth inhibition in experiment [1] was 9.9%; in experiment [2], -52%; in experiment [3], -3.9%; in experiment [4], 6.5%; in experiment [5], -2.6%; in experiment [6], -9.55%.
Turning to `O=C(/C(=C/c1ccccc1)c1ccc(Cl)cc1)c1ccccc1`, the growth inhibition in experiment [1] was 12.6%; in experiment [2], 13.9%; in experiment [3], 13.7%; in experiment [4], -15.1%; in experiment [5] it was 5.9%; in experiment [6], -4%.
For `NC(CSC(=O)c1ccccc1)C(=O)O` (stereo not given), the growth inhibition in experiment [1] was -14.2%; in experiment [2], -3.45%; in experiment [3], -19.8%; in experiment [4], -2.55%; in experiment [5], -30.2%; in experiment [6] it was -19.9%.
Regarding `NC1C(O)OCC(O)C1O` (stereo not given), the growth inhibition in experiment [1] is -0.35%; in experiment [2], 9.3%; in experiment [3], 10.2%; in experiment [4] it was 7.25%; in experiment [5], 19.4%; in experiment [6] it was 23.1%.
For `CC(C)C1CCC(C)(C=O)C1` (stereo not given), the growth inhibition was -19.7% in experiment [1]; -0.5% in experiment [2]; -14.3% in experiment [3]; -7.85% in experiment [4]; -5.75% in experiment [5]; -26.9% in experiment [6].
For `CC(C)(C)c1ccc(P(=O)(O)C(C)(C)C)cc1`, the growth inhibition in experiment [1] was -9.5%; in experiment [2] it was 5.9%; in experiment [3], -15.5%; in experiment [4], 35%; in experiment [5], 4.15%; in experiment [6], 6.95%.
For the compound `CC(Cl)CN1c2ccccc2Sc2ccc(Cl)cc21` (stereo not given), the growth inhibition in experiment [1] was 33%; in experiment [2], -5.4%; in experiment [3] it was 2.35%; in experiment [4], 23%; in experiment [5] it was 5.35%; in experiment [6], 16.8%.
Regarding `CCOc1ccc(/C(O)=C/c2nc3ccccc3nc2/C=C(\O)c2ccc(OCC)cc2)cc1`, the growth inhibition was -2.1% in experiment [1]; -13.7% in experiment [2]; 16.4% in experiment [3]; -0.75% in experiment [4]; 36% in experiment [5]; 13.6% in experiment [6].
With `CC(=O)OC1c2ccccc2Cc2ccccc21`, the growth inhibition in experiment [1] was 21.5%; in experiment [2], 26.3%; in experiment [3], 4.1%; in experiment [4], 16.6%; in experiment [5], 19.1%; in experiment [6], 13.1%.
`Nc1ccc(Cl)cc1Cl`: the growth inhibition in experiment [1] is -28.3%; in experiment [2], -7.1%; in experiment [3] it was -33.5%; in experiment [4], -34%; in experiment [5] it was -0.1%; in experiment [6], -21.3%.
